Experimental data taken from PubChem BioAssay AID1159580 (chemical genetic matrix, 2015).
In all, about 5,500 compounds went through this assay and about 2,000 (36%) were called active. Roughly 18% stayed inconclusive and do not appear here. Rule as the data show it: active = normalized growth mostly below about 0.91 (no sharp cut-off); inconclusive = no clear call, values can overlap the other calls; inactive = mostly above about 0.92. The list shows a part of the results.

Assay: chemical genetic growth profiling, strain panel (AID 1159580);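 also: tested at 20 µM; growth read once vehicle control cultures reached saturation at 30 °C; 1 = growth at the plate median or of vehicle wells; lower values mean less growth of the strain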
Settings: growth OD

Measured: normalized growth

COc1cc2c(cc1OC)C1(O)C(=O)c3ccc(O)c(C(=O)O)c3OC1CO2 (stereo not drawn)
inactive: S. cerevisiae deletion strains, locus YKL009W, strain mrt4, stronger effect = lower value 1.06 | S. cerevisiae deletion strains, locus YKL068W, stronger effect = lower value 0.983 | S. cerevisiae deletion strains, locus YKL085W, strain MDH1 (second series), stronger effect = lower value 0.975 | S. cerevisiae deletion strains, locus YKL085W, strain MDH1, stronger effect = lower value 0.975 | S. cerevisiae deletion strains, locus YKL160W, strain elf1, stronger effect = lower value 0.984 | S. cerevisiae deletion strains, locus YKL190W, strain CNB1, stronger effect = lower value 0.991 | S. cerevisiae deletion strains, locus YKR001C, strain vps1, stronger effect = lower value 1.01 | S. cerevisiae deletion strains, locus YKR026C, strain gcn3, stronger effect = lower value 0.99 | S. cerevisiae deletion strains, locus YKR091W, strain srl3, stronger effect = lower value 0.992 | S. cerevisiae deletion strains, locus YLL001W, strain dnm1, stronger effect = lower value 1 | S. cerevisiae deletion strains, locus YLL026W, stronger effect = lower value 0.993 | S. cerevisiae deletion strains, locus YLL041C, strain sdh2, stronger effect = lower value 0.998 | S. cerevisiae deletion strains, locus YLR027C, strain aat2, stronger effect = lower value 0.998 | S. cerevisiae deletion strains, locus YLR039C, strain RIC1, stronger effect = lower value 1.08 | S. cerevisiae deletion strains, locus YLR058C, strain SHM2, stronger effect = lower value 1.01 | S. cerevisiae deletion strains, locus YLR102C, strain apc9, stronger effect = lower value 0.975 | S. cerevisiae deletion strains, locus YLR113W, strain HOG1, stronger effect = lower value 0.982 | S. cerevisiae deletion strains, locus YLR221C, strain rsa3, stronger effect = lower value 1.02 | S. cerevisiae deletion strains, locus YLR258W, strain gsy2, stronger effect = lower value 0.99 | S. cerevisiae deletion strains, locus YLR262C, strain YPT6 (second series), stronger effect = lower value 1.02 | S. cerevisiae deletion strains, locus YLR262C, strain YPT6, stronger effect = lower value 1.08 | S. cerevisiae deletion strains, locus YLR268W, strain sec22, stronger effect = lower value 1.02 | S. cerevisiae deletion strains, locus YLR320W, strain mms22, stronger effect = lower value 1.01 | S. cerevisiae deletion strains, locus YLR330W, strain CHS5, stronger effect = lower value 1 | S. cerevisiae deletion strains, locus YLR342W, strain FKS1, stronger effect = lower value 1.02 | S. cerevisiae deletion strains, locus YLR357W, strain rsc2, stronger effect = lower value 0.987 | S. cerevisiae deletion strains, locus YLR370C, strain arc18, stronger effect = lower value 0.988 | S. cerevisiae deletion strains, locus YLR371W, strain rom2, stronger effect = lower value 1 | S. cerevisiae deletion strains, locus YLR384C, strain iki3, stronger effect = lower value 0.985 | S. cerevisiae deletion strains, locus YLR418C, strain cdc73, stronger effect = lower value 1 | S. cerevisiae deletion strains, locus YML016C, strain PPZ1, stronger effect = lower value 1.01 | S. cerevisiae deletion strains, locus YML032C, strain rad52, stronger effect = lower value 1.01 | S. cerevisiae deletion strains, locus YML120C, strain ndi1, stronger effect = lower value 1 | S. cerevisiae deletion strains, locus YML124C, strain tub3, stronger effect = lower value 0.99 | S. cerevisiae deletion strains, locus YMR058W, strain fet3, stronger effect = lower value 0.995 | S. cerevisiae deletion strains, locus YMR078C, strain ctf18, stronger effect = lower value 0.992 | S. cerevisiae deletion strains, locus YMR125W, strain sto1, stronger effect = lower value 0.983 | S. cerevisiae deletion strains, locus YMR129W, stronger effect = lower value 0.987 | S. cerevisiae deletion strains, locus YMR205C, strain PFK2, stronger effect = lower value 1.02 | S. cerevisiae deletion strains, locus YMR223W, strain ubp8, stronger effect = lower value 0.98 | S. cerevisiae deletion strains, locus YMR231W, strain pep5, stronger effect = lower value 0.994 | S. cerevisiae deletion strains, locus YMR307W, strain GAS1, stronger effect = lower value 1.18 | S. cerevisiae deletion strains, locus YNL067W, strain RPL9B, stronger effect = lower value 0.977 | S. cerevisiae deletion strains, locus YNL071W, strain lat1, stronger effect = lower value 0.991 | S. cerevisiae deletion strains, locus YNL128W, strain TEP1, stronger effect = lower value 1 | S. cerevisiae deletion strains, locus YNL153C, strain GIM3, stronger effect = lower value 0.991 | S. cerevisiae deletion strains, locus YNL183C, strain NPR1, stronger effect = lower value 0.94 | S. cerevisiae deletion strains, locus YNL209W, strain ssb2, stronger effect = lower value 0.989 | S. cerevisiae deletion strains, locus YNL233W, strain BNI4, stronger effect = lower value 0.996 | S. cerevisiae deletion strains, locus YNL248C, strain rpa49, stronger effect = lower value 0.974 | S. cerevisiae deletion strains, locus YNL250W, strain rad50, stronger effect = lower value 0.968 | S. cerevisiae deletion strains, locus YNL271C, strain bni1, stronger effect = lower value 0.99 | S. cerevisiae deletion strains, locus YNL298W, strain CLA4, stronger effect = lower value 0.985 | S. cerevisiae deletion strains, locus YNL307C, strain MCK1, stronger effect = lower value 0.984 | S. cerevisiae deletion strains, locus YNL322C, strain KRE1 (second series), stronger effect = lower value 1.01 | S. cerevisiae deletion strains, locus YNL322C, strain KRE1, stronger effect = lower value 0.988 | S. cerevisiae deletion strains, locus YNR049C, strain mso1, stronger effect = lower value 0.996 | S. cerevisiae deletion strains, locus YNR052C, strain pop2, stronger effect = lower value 0.999 | S. cerevisiae deletion strains, locus YOL006C, strain TOP1, stronger effect = lower value 1.38 | S. cerevisiae deletion strains, locus YOL012C, strain htz1 0.856 | S. cerevisiae deletion strains, locus YOL147C, strain pex11, stronger effect = lower value 0.995 | S. cerevisiae deletion strains, locus YOR001W, strain rrp6, stronger effect = lower value 1.02 | S. cerevisiae deletion strains, locus YOR061W, strain CKA2, stronger effect = lower value 1.05 | S. cerevisiae deletion strains, locus YOR069W, strain VPS5, stronger effect = lower value 0.989 | S. cerevisiae deletion strains, locus YOR070C, strain gyp1, stronger effect = lower value 0.984 | S. cerevisiae deletion strains, locus YOR080W, strain dia2, stronger effect = lower value 0.998 | S. cerevisiae deletion strains, locus YOR083W, strain WHI5, stronger effect = lower value 0.999 | S. cerevisiae deletion strains, locus YOR106W, strain vam3, stronger effect = lower value 0.997 | S. cerevisiae deletion strains, locus YOR136W, strain idh2, stronger effect = lower value 1 | S. cerevisiae deletion strains, locus YOR144C, strain elg1, stronger effect = lower value 0.994 | S. cerevisiae deletion strains, locus YOR184W, strain ser1, stronger effect = lower value 1.07 | S. cerevisiae deletion strains, locus YOR231W, strain MKK1, stronger effect = lower value 0.989 | S. cerevisiae deletion strains, locus YOR265W, strain rbl2, stronger effect = lower value 1.01 | S. cerevisiae deletion strains, locus YOR270C, strain vph1, stronger effect = lower value 1.01 | S. cerevisiae deletion strains, locus YOR290C, strain snf2, stronger effect = lower value 0.978 | S. cerevisiae deletion strains, locus YOR316C, strain cot1, stronger effect = lower value 0.976 | S. cerevisiae deletion strains, locus YPL051W, strain arl3, stronger effect = lower value 0.982 | S. cerevisiae deletion strains, locus YPL078C, strain atp4, stronger effect = lower value 0.98 | S. cerevisiae deletion strains, locus YPL106C, strain sse1, stronger effect = lower value 0.991 | S. cerevisiae deletion strains, locus YPL240C, strain hsp82, stronger effect = lower value 0.977 | S. cerevisiae deletion strains, locus YPL241C, strain CIN2, stronger effect = lower value 0.983 | S. cerevisiae deletion strains, locus YPL256C, strain CLN2, stronger effect = lower value 0.95 | S. cerevisiae deletion strains, locus YPR119W, strain clb2, stronger effect = lower value 0.973 | S. cerevisiae deletion strains, locus YPR141C, strain kar3, stronger effect = lower value 0.96 | S. cerevisiae deletion strains, locus YPR163C, strain tif3, stronger effect = lower value 0.997 | S. cerevisiae deletion strains, locus YPR167C, strain met16, stronger effect = lower value 1 | S. cerevisiae deletion strains, strain wtn01, stronger effect = lower value 1.03 | S. cerevisiae strains, strain wild type, stronger effect = lower value 1.04
